{"source": "PubChem BioAssay (EPA / NIEHS)", "note": "Records with an inconclusive call do not appear. Activity calls are given as the source filed them. The calls were made as follows: active = hit-call score of the fitted dose curve at least 0.9, where 1 is the maximum; inconclusive = response in the unintended direction; inactive = score below 0.9."}
{"target": "human RAR-related Orphan Receptor beta (RORb), RORB (gene 6096) (UniProt Q92753)", "sequence (Q92753 whole entry, looked up)": "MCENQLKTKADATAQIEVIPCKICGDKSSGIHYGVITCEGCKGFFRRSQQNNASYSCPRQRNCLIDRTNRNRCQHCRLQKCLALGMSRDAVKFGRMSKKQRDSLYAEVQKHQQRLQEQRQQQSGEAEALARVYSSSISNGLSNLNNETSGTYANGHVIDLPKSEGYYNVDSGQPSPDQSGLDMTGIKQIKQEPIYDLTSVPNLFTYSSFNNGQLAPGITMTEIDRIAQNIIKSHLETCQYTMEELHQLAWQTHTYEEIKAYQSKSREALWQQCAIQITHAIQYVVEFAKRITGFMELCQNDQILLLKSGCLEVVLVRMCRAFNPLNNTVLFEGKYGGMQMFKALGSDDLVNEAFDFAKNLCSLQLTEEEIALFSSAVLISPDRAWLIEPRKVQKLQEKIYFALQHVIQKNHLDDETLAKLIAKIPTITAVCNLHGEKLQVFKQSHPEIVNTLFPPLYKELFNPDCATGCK", "test": "ATG_RORb_TRANS: Attagene TRANS-FACTORIAL HepG2 Assay for human RAR-related Orphan Receptor beta (RORb) (AID 2283010)", "procedure": "ATG_TRANS is a cell-based, multiplexed-readout assay that uses HepG2, a human liver cell line, with measurements taken at 24 hours after chemical dosing in a 24-well plate.ATG_RORb_TRANS is one of 30 assay component(s) measured or calculated from the ATG_TRANS assay. It is designed to make measurements of mRNA induction, a form of inducible reporter, as detected with fluorescence intensity signals by Reverse transcription polymerase chain reaction (RT-PCR) and Capillary electrophoresis technology.Data from the assay component ATG_RORb_TRANS was analyzed into 1 assay endpoint. This assay endpoint, ATG_RORb_TRANS, was analyzed in the positive analysis fitting direction relative to DMSO as the negative control and baseline of activity. Using a type of inducible reporter, measures of mRNA for gain-of-signal activity can be used to understand the reporter gene at the transcription factor-level as they relate to the gene RORB. Furthermore, this assay endpoint can be referred to as a primary readout, because this assay has produced multiple assay endpoints where this one serves a reporter gene function. To generalize the intended target to other relatable targets, this assay endpoint is annotated to the nuclear receptor intended target family, where the subfamily is orphan.\nHuman liver HepG2 cells are transiently transfected with multiple reporter transcription units (MRTUs) in 6-well plates using FuGene 6 reagent (Roche; 3 ml FuGene/1 mg DNA). The MRTU constructs are regulated by a cis-regulating element (promoter). […] A major difference between the CIS and TRANS system is that in CIS activities of endogenous TFs are measured, whereas the TRANS assay evaluates changes in activities of exogenous, chimeric NR-Gal4 proteins. […] At the end of 24 hour incubation, total RNA was isolated using TriZol reagent (Invitrogen). The isolated RNA is then reverse-transcribed using oligo(dT) primer and Mo-MLV reverse transcriptase (Invitrogen) with DNAse I (Ambion) treatment for 30 min. The one-tenth of the produced cDNA was amplified by PCR using Taq DNA polymerase (Invitrogen) and two reporter sequence-specific primers. The PCR products were fluorescently labeled by primer extension with 6-arboxyfluorescein (6-FAM) 5'-labeled reporter sequence-specific primer (2 min at 95 C, 20 s at 68 C and 10 min at 72 C) and these products were digested with 5U of HpaI (New England Biolabs) for 2h at 37 C. The fragments were purified using Qiaquick PCR columns (Qiagen), analyzed on an ABI 3130xL genetic analyzer (Applied Biosystems) with peak positions identified by using a set of X-rhodamine (ROX)-labeled MapMarker1000 molecular weight standards (BioVentures). The raw capillary electrophoresis data was processed using Attagraph software (Attagene)."}
{"smiles": "CC1(C)C(C=C(Cl)Cl)C1C(=O)OC(C#N)c1cccc(Oc2ccccc2)c1", "note": "(centres undefined)", "outcome": "inactive"}
{"smiles": "CCCC(=NOCC)C1=C(O)CC(CC(C)SCC)CC1=O", "note": "(centres undefined)", "outcome": "inactive"}
{"smiles": "COc1ccc(-c2ccccc2)cc1NNC(=O)OC(C)C", "outcome": "inactive"}
{"smiles": "CNC(=O)Oc1cccc2ccccc12", "outcome": "inactive"}
{"smiles": "Nc1cnn(-c2ccccc2)c(=O)c1Cl", "outcome": "inactive"}
{"smiles": "O=C1C2CC=CCC2C(=O)N1SC(Cl)(Cl)Cl", "note": "(centres undefined)", "outcome": "inactive"}
{"smiles": "COC(=O)N(C(=O)N1CO[C@@]2(C(=O)OC)Cc3cc(Cl)ccc3C2=N1)c1ccc(OC(F)(F)F)cc1", "outcome": "inactive"}
{"smiles": "COP(=O)(OC)O/C(C)=C/C(=O)N(C)C", "outcome": "inactive"}
{"smiles": "N#CN=C1SCCN1Cc1ccc(Cl)nc1", "outcome": "inactive"}
{"smiles": "O=C(Nc1ccccc1-c1ccc(Cl)cc1)c1cccnc1Cl", "outcome": "inactive"}
{"smiles": "COc1cc(OC)nc(NC(=O)NS(=O)(=O)c2ncccc2OCC(F)(F)F)n1", "outcome": "inactive"}
{"smiles": "CCC(C)n1c(=O)[nH]c(C)c(Br)c1=O", "note": "(centres undefined)", "outcome": "inactive"}
{"smiles": "CCCN(CC)CC1COC2(CCC(C(C)(C)C)CC2)O1", "note": "(centres undefined)", "outcome": "inactive"}
{"smiles": "CC(C)N1C(=O)N(c2ccccc2)CSC1=NC(C)(C)C", "outcome": "inactive"}
{"smiles": "Cc1cc(C)nc(Nc2ccccc2)n1", "outcome": "inactive"}
{"smiles": "COP(=S)(OC)Oc1ccc([N+](=O)[O-])c(C)c1", "outcome": "inactive"}
{"smiles": "COC(=O)NC(=S)Nc1ccccc1NC(=S)NC(=O)OC", "outcome": "inactive"}
{"smiles": "O=c1n(Cl)c(=O)n(Cl)c(=O)n1Cl", "outcome": "inactive"}
{"smiles": "CC(C)C1(C)N=C(c2ncccc2C(=O)O)NC1=O", "note": "(centres undefined)", "outcome": "inactive"}
{"smiles": "CC(C)Oc1cccc(NC(=O)c2ccccc2C(F)(F)F)c1", "outcome": "inactive"}
{"smiles": "Nc1c(Cl)c(F)nc(OCC(=O)O)c1Cl", "outcome": "inactive"}
{"smiles": "Cc1cnc(C2=NC(C)(C(C)C)C(=O)N2)c(C(=O)O)c1", "note": "(centres undefined)", "outcome": "inactive"}
{"smiles": "Cc1nc(N(C)C)nc(OC(=O)N(C)C)c1C", "outcome": "inactive"}
{"smiles": "CCNC(=O)NC(=O)C(C#N)=NOC", "outcome": "inactive"}
{"smiles": "COP(=S)(OC)SCn1nnc2ccccc2c1=O", "outcome": "inactive"}
{"smiles": "CCN(CC)C(=O)C(C)Oc1cccc2ccccc12", "note": "(centres undefined)", "outcome": "inactive"}
{"smiles": "CC1(C)CON(Cc2ccccc2Cl)C1=O", "outcome": "inactive"}
{"smiles": "CCSC(=O)N1CCCCCC1", "outcome": "inactive"}
{"smiles": "Cc1c(COC(=O)[C@@H]2[C@H](/C=C(\\Cl)C(F)(F)F)C2(C)C)cccc1-c1ccccc1", "outcome": "inactive"}
{"smiles": "COCc1cnc(C2=NC(C)(C(C)C)C(=O)N2)c(C(=O)O)c1", "note": "(centres undefined)", "outcome": "inactive"}
{"smiles": "CCCCOCN(C(=O)CCl)c1c(CC)cccc1CC", "outcome": "inactive"}
{"smiles": "CCOc1nc(C(Cl)(Cl)Cl)ns1", "outcome": "inactive"}
{"smiles": "CSC(=O)c1c(C(F)F)nc(C(F)(F)F)c(C(=O)SC)c1CC(C)C", "outcome": "inactive"}
{"smiles": "CCOP(=S)(OCC)Oc1nc(Cl)n(C(C)C)n1", "outcome": "inactive"}
